Test [1] concerns XIP peptide (Xip251-270) binding. The test is described as follows: XIP fragment 251-270 binding compounds – biochemical, small-molecule microarray, fluorescence 635/667 nm, 0.1 µg/mL protein, primary screen (AID 1182). The note with it: fluorescent protein binding, 635 nm, higher = more signal, called active from +8 up or from −8 down.
For test [2], the system named is XIP peptide (Xip251-270). The test is described as follows: compounds binding XIP fragment 251-270 – biochemical, small-molecule microarray, fluorescence 635/667 nm, 0.5 µg/mL protein, primary screen (AID 1183). The note with it: fluorescence 635 nm, higher = more signal.
Test [3] is described as follows: blood-stage malaria parasite viability loss – strain 3D7, DAPI fluorescence, 100 nL, primary screen (AID 1184).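 Note: parasites grown inside human red blood cells in medium with human serum.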 Conditions: P. falciparum 3D7 growth, 3 d, higher = more signal.
Test [4] addresses Homeobox protein Hox-A13 (Mus musculus) (UniProt Q62424). The experiment in a line: disruptors of Hoxa13 oligonucleotide interaction – biochemical, fluorescence polarization, labeled oligonucleotide, primary screen (AID 1185). Conditions: Hoxa13:DNA binding, 15 min, higher = more signal, called active from +8 up or from −8 down.

Active and inactive are the calls of the source.

Homeobox protein Hox-A13 (Mus musculus), sequence (Q62424 whole entry, looked up): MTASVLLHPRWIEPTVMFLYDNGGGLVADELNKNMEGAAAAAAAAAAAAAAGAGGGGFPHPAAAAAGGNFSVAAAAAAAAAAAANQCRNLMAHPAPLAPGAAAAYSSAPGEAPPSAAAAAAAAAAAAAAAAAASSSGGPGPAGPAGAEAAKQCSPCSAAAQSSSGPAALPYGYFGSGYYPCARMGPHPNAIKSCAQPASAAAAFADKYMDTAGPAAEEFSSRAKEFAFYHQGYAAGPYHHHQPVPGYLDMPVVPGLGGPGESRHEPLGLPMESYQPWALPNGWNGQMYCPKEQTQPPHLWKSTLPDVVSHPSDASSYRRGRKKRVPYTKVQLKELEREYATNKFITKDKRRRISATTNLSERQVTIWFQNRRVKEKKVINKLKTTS

Turning to `COCC#Cc1ccc([C@@H]2N[C@H](C(=O)O)CC[C@H]2C)cc1`, the composite z-score is -0.238 (inactive) in test [1] and -0.52 in test [2]. Also, the values for the z-score in test [3] and in test [4] were 0.383 and -1.46 (inactive), respectively.

`COC(=O)CC=C[C@@H](C)[C@@H](C=NOC[C@@H](O)[C@H]1O[C@@H]2OC(C)(C)O[C@@H]2[C@H]1O)OC`: the figures for the composite z-score in test [1] and in test [2] were -0.33 (inactive) and -0.0618, respectively. Besides, the z-score in test [3] was 0.364; in test [4] it was 0.321 (inactive).

As to `CCCNC(=O)OC[C@H]1O[C@H](CCON=C[C@@H](C)[C@H](OCc2ccccc2)C(C)C)C=C[C@@H]1Oc1ccc(OC)cc1`, the composite z-score in test [1] is 0.196 (inactive); in test [2], -0.267. Moreover, the z-score was -0.591 in test [3] and -3.32 (inactive) in test [4].

For `COc1ccc(COC(=O)NN=C2C[C@@H](O)[C@@H](O)[C@@H]3[C@@H]4C(=O)N(C(C)(C)C)C(=O)[C@@H]4CC[C@@H]23)cc1`, the composite z-score in test [1] is 0.457 (inactive); in test [2], 0.48. The z-score in test [3] is 0.553; in test [4], -1.64 (inactive).

Take `CO[C@@H]1COC(=O)[C@@H]2CCCN2C(=O)[C@@H](C)COC(=O)CCC[C@H]1C`: the composite z-score in test [1] was -0.0308 (inactive); in test [2], 0.143. The figures for the z-score in test [3] and in test [4] were 0.193 and 0.694 (inactive), respectively.

Consider `C[C@@H]1CC[C@H]2C(=O)O[C@@H](COc3ccc(C(C)(C)C)cc3)CN2[C@H]1c1ccc(Br)cc1`, for which the composite z-score in test [1] was -0.382 (inactive); in test [2], 0.619. In addition, the z-score was 0.907 in test [3] and 0.503 (inactive) in test [4].

`COC(=O)CC=C1c2ccccc2[C@H](OC)[C@H]1C`: the composite z-score in test [1] was -1.14 (inactive); in test [2], -0.302. The z-score in test [3] is 0.406; in test [4], 0.281 (inactive).

Turning to `COc1ccc2c(c1)O[C@@H](c1cccc(C(F)(F)F)c1)[C@H](O)C2=O`, the values for the composite z-score in test [1] and in test [2] were 0.245 (inactive) and -0.233, respectively. For the same molecule, the z-score in test [3] was 0.142; in test [4], 0.16 (inactive).

On to `CC(CCC(=O)OC[C@H]1O[C@H](C#Cc2ccccc2)C=C[C@@H]1Oc1ccc(C)cc1)=NO[C@@H](C)c1cc(-c2c(C)cc(C)cc2C)no1`, for which the composite z-score in test [1] is 0.0185 (inactive); in test [2], -0.333. The z-score in test [3] is -1.36; in test [4] it was -1.88 (inactive).

As for `CCN1C(=O)[C@H]2[C@H]3[C@H](O)[C@H](O)CC(=NOC(C)CN4CCCc5nc(C)c(C)cc54)[C@@H]3CC[C@H]2C1=O` (some centres undefined), the composite z-score was 0.302 (inactive) in test [1] and 0.148 in test [2]. Besides, the z-score is 0.393 in test [3] and -10.2 (active) in test [4].

Regarding `CC(CCC(=O)OC[C@H]1O[C@H](C#Cc2ccccc2)C=C[C@@H]1Oc1ccc(C)cc1)=NOC[C@@H](C)[C@H](OCc1ccccc1)C(C)C`, the values for the composite z-score in test [1] and in test [2] were -0.582 (inactive) and -0.693, respectively. The values for the z-score in test [3] and in test [4] were -0.0982 and -0.499 (inactive), respectively.

With `COc1ccc(COC(=O)NN=C2C[C@@H](O)[C@@H](O)[C@@H]3[C@@H]4C(=O)N([C@@H](C)c5ccccc5)C(=O)[C@@H]4CC[C@@H]23)cc1`, the figures for the composite z-score in test [1] and in test [2] were -0.216 (inactive) and 0.0452, respectively. Moreover, the z-score in test [3] was -0.503; in test [4], -2.18 (inactive).

As for `CCc1cc2c(nc1CC)CCN(CCC(C)=NO[C@@H]1O[C@H](COC(C)=O)[C@@H](OC(C)=O)[C@H](OC(C)=O)[C@H]1OC(C)=O)C2`, the results for the composite z-score in test [1] and in test [2] were 2.93 (inactive) and 0.719, respectively. In addition, the z-score in test [3] was -1.62; in test [4], -4.79 (inactive).

For `CC(C)=NO[C@H](C)c1cn([C@@H]2COC[C@H]2O)nn1`, the composite z-score in test [1] is 0.496 (inactive); in test [2], 0.0358. Besides, the z-score is 0.672 in test [3] and 0.141 (inactive) in test [4].

For the molecule `CO[C@H]1COC(=O)[C@H](CCSC)NC(=O)CC=C[C@@H](C)[C@H](OC)COC(=O)[C@@H](OCc2ccccc2)C=C[C@@H]1C`, the composite z-score was 2.65 (inactive) in test [1] and 0.358 in test [2]. Moreover, the z-score in test [3] was -0.772; in test [4] it was -1.29 (inactive).

Regarding `COc1ccc(COC(=O)NN=C2C[C@@H](O)[C@@H](O)[C@@H]3[C@@H]4C(=O)N([C@@H](C)c5ccccc5)C(=O)[C@@H]4CC[C@H]23)cc1`, the composite z-score in test [1] is -0.153 (inactive); in test [2] it was -0.273. The z-score in test [3] was -0.981; in test [4] it was -3.73 (inactive).

As to `CO[C@H]1COC(=O)CC=C[C@H](C)[C@H](OC)COC(=O)[C@@H](C)NC(=O)CC=C[C@@H]1C`, the composite z-score in test [1] was 0.533 (inactive); in test [2], 0.356. In addition, the z-score was -0.205 in test [3] and -0.75 (inactive) in test [4].

As to `O=C1C[C@@H](O)[C@@H](O)[C@@H]2[C@@H]3C(=O)N(C4CCCCC4)C(=O)[C@@H]3CC[C@@H]12`, the values for the composite z-score in test [1] and in test [2] were -0.08 (inactive) and 0.148, respectively. Also, the z-score is 0.922 in test [3] and 0.136 (inactive) in test [4].

As for `O=C1[C@H]2[C@H]3[C@H](O)[C@H](O)CC(=NOCc4ccccc4)[C@H]3CC[C@H]2C(=O)N1C1CCCCC1`, the composite z-score in test [1] was 0.288 (inactive); in test [2] it was 0.714. Moreover, the z-score in test [3] is -0.369; in test [4], 0.449 (inactive).

In the case of `C[C@]12CCC3c4ccc(OCC5CO5)cc4CCC3C1CC[C@@H]2O` (some centres undefined), the composite z-score was 0.504 (inactive) in test [1] and 0.0249 in test [2]. Besides, the z-score was 0.0788 in test [3] and -2.47 (inactive) in test [4].

With `CC1(C)O[C@H]2O[C@H]([C@H](O)CON=C3[C@H]4CCn5c(=O)n(-c6ccccc6)c(=O)n5[C@H]4[C@H](O)[C@@H]4O[C@H]34)[C@H](O)[C@H]2O1`, the composite z-score in test [1] is 0.469 (inactive); in test [2], -0.0051. Moreover, the z-score in test [3] was -0.511; in test [4] it was -0.437 (inactive).
